Drawing on PubChem BioAssay (NCI), this text covers growth inhibition for seven molecules.

A short description of assay [1]: NCI Yeast Anticancer Drug Screen. Data for the rad50 strain (AID 155).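 Note: 0% = growth of vehicle-only cultures of the same strain.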 The settings on record: S. cerevisiae rad50 strain growth inhibition, stronger effect = higher value. An outline of the steps:
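Growth of the mutant yeast was measured after compound exposure and referenced to vehicle-treated cultures.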

Assay [2] in a line: NCI Yeast Anticancer Drug Screen. Data for the sgs1 mgt1 strain (AID 161).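 Note: 0% = growth of cultures given vehicle only.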 The settings on record: S. cerevisiae sgs1 mgt1 strain, stronger effect = higher value. An outline of the steps:
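Mutant yeast exposed to compound; growth scored against vehicle-only wells.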

Assay [3] can be described thus: NCI Yeast Anticancer Drug Screen. Data for the cln2 rad14 strain (AID 165).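 Note: 0% = growth equal to vehicle treated cultures.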 The settings on record: S. cerevisiae cln2 rad14 strain, stronger effect = higher value. In short, it runs like this: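 Compounds are applied to the cln2 rad14 yeast strain, and growth is then compared with that of vehicle-treated cultures to give inhibition.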
The nature of assay [4]: NCI Yeast Anticancer Drug Screen. Data for the bub3 strain (AID 167). The conditions noted are these: S. cerevisiae bub3 mutant strain, stronger effect = higher value. In short, it runs like this: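 Whole-cell yeast assay. The mutant strain was incubated with compounds, and growth inhibition was determined by comparison with vehicle-treated cells.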
Assay [5] in a line: NCI Yeast Anticancer Drug Screen. Data for the mlh1 rad18 strain (AID 175). The settings on record: S. cerevisiae mlh1 rad18 strain growth inhibition, stronger effect = higher value. An outline of the steps:
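Read-out is yeast growth inhibition, calculated against vehicle-only controls. The compound was applied to a strain engineered with DNA damage repair alterations.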

Assay [6] is described as follows: NCI Yeast Anticancer Drug Screen. Data for the mec2-1 strain (AID 157). The conditions noted are these: S. cerevisiae mec2-1 strain, stronger effect = higher value. In short, it runs like this:
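Strain: mec2-1 (DNA repair/cell cycle alteration). Compound exposure, then growth measured; inhibition expressed relative to vehicle.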

[7] abbreviates: at 5.0 µM (retest, dose inferred, filed as 0.5).
Setting [8] is: at 50.0 µM (retest, dose inferred, filed as 5.0).

“And” between values parts separate entries of the source, which are not always exact repeats. Equal values may be shown once. The panel holds about 79,000 compounds, 15% with a hit somewhere; the sample as a whole holds those more often. Some compounds were tested as several samples or in several runs, with calls that do not always agree. The source made the active and inactive calls. Cut-off read from the data, not from the text of the source: active = growth inhibition above about 70%; inactive = the rest.

As to `CCC1CCCC(=O)C1` (configuration not stated), the growth inhibition in assay [1] (setting [7]) is 2% (inactive); in assay [1] (setting [8]), 2% (inactive); in assay [1] (at 50.0 µM), 89.2% (active); in assay [2] (setting [7]), 0% (inactive); in assay [2] (setting [8]) it was -1% (inactive); in assay [2] (at 50.0 µM), 14.1% (inactive). The growth inhibition was 3% (inactive) in assay [3] (setting [7]); 1% (inactive) in assay [3] (setting [8]); 36.2% (inactive) in assay [3] (at 50.0 µM); 2% (inactive) in assay [4] (setting [7]); 2% (inactive) in assay [4] (setting [8]); 99.4% (active) in assay [4] (at 50.0 µM). Moreover, the growth inhibition was -2% (inactive) in assay [5] (setting [7]), 0% (inactive) in assay [5] (setting [8]) and 91.8% (active) in assay [5] (at 50.0 µM).
Regarding `CC(C)(C)OC(=O)NCCc1cccc2c1oc1c(CCC(=O)O)cccc12`, the growth inhibition in assay [1] (setting [7]) was -14% (inactive); in assay [1] (setting [8]), 76% (active); in assay [1] (at 50.0 µM), 89.6% (active); in assay [2] (setting [7]) it was 3% (inactive); in assay [2] (setting [8]) it was 53% (inactive); in assay [2] (at 50.0 µM), 68.7% (inactive). Also, the growth inhibition in assay [3] (setting [7]) is -16% (inactive); in assay [3] (setting [8]), 99% (active); in assay [3] (at 50.0 µM), 87% (active); in assay [4] (setting [7]), -20% (inactive); in assay [4] (setting [8]), 88% (active); in assay [4] (at 50.0 µM), 79.6% (active). Besides, the growth inhibition in assay [5] (setting [7]) is -7% (inactive); in assay [5] (setting [8]), 96% (active); in assay [5] (at 50.0 µM), 83.5% (active).
`CCCc1cc(=O)oc2c3c(c4c(c12)OC(C)(C)CC4)O[C@@H](C)[C@H](C)[C@H]3O`: the growth inhibition in assay [6] (setting [7]) is -20% (inactive); in assay [6] (setting [8]) it was 95% (active); in assay [6] (at 50.0 µM) it was -18.8% (inactive) and 90% (active); in assay [2] (setting [7]), -1% (inactive); in assay [2] (setting [8]), 93% (active); in assay [2] (at 50.0 µM) it was 3.65% (inactive) and 89.6% (active). The growth inhibition was 21% (inactive) in assay [3] (setting [7]); 94% (active) in assay [3] (setting [8]); 10.9% (inactive) and 88.7% (active) in assay [3] (at 50.0 µM); 0% (inactive) in assay [4] (setting [7]); 92% (active) in assay [4] (setting [8]); 16.3% (inactive) and 87.8% (active) in assay [4] (at 50.0 µM). The growth inhibition in assay [5] (setting [7]) was -6% (inactive); in assay [5] (setting [8]), 93% (active); in assay [5] (at 50.0 µM), 8.05% (inactive) and 85.9% (active).
For the molecule `COC1OC(C(O)CO)C(O)C(O)C1O` (configuration not stated), the growth inhibition in assay [6] (at 50.0 µM) was 13.7% (inactive) [middle of 4 runs]; in assay [2] (at 50.0 µM) it was 12.2% (inactive) [middle of 4 runs]; in assay [5] (at 50.0 µM), 25.1% (inactive) [middle of 4 runs].
As for `CCN(CC)c1ccc(C(=C2C=CC(=[N+](CC)CC)C=C2)c2ccc(N(CC)CC)cc2)cc1`, the growth inhibition in assay [6] (setting [7]) is 98% (active); in assay [6] (setting [8]) it was 92% (active); in assay [6] (at 50.0 µM), 73% (active); in assay [2] (setting [7]), 98% (active); in assay [2] (setting [8]) it was 92% (active); in assay [2] (at 50.0 µM) it was 77.5% (active). For the same molecule, the growth inhibition in assay [3] (setting [7]) is 97% (active); in assay [3] (setting [8]), 91% (active); in assay [3] (at 50.0 µM), 76% (active); in assay [4] (setting [7]) it was 98% (active); in assay [4] (setting [8]), 90% (active); in assay [4] (at 50.0 µM) it was 74.6% (active). Also, the growth inhibition in assay [5] (setting [7]) was 97% (active); in assay [5] (setting [8]), 90% (active).
Turning to `CCC(C)[P+](c1ccccc1)(c1ccccc1)c1ccccc1` (configuration not stated), the growth inhibition was 2% (inactive) in assay [1] (setting [7]); 36% (inactive) in assay [1] (setting [8]); 62.9% (inactive) and 33.3% (inactive) in assay [1] (at 50.0 µM); -8% (inactive) in assay [2] (setting [7]); 23% (inactive) in assay [2] (setting [8]); 53.9% (inactive) and 19.9% (inactive) in assay [2] (at 50.0 µM). Also, the growth inhibition in assay [3] (setting [7]) was -4% (inactive); in assay [3] (setting [8]), 25% (inactive); in assay [3] (at 50.0 µM), 58.1% (inactive) and 36% (inactive); in assay [4] (setting [7]), -3% (inactive); in assay [4] (setting [8]) it was 30% (inactive); in assay [4] (at 50.0 µM), 57.8% (inactive) and 36% (inactive). Moreover, the growth inhibition is 21% (inactive) in assay [5] (setting [7]); 54% (inactive) in assay [5] (setting [8]); 72.4% (active) and 53.9% (inactive) in assay [5] (at 50.0 µM).
For the molecule `CCOc1ccc(NC(=O)C(=O)NO)cc1`, the growth inhibition in assay [6] (setting [7]) is -25% (inactive); in assay [6] (setting [8]), 59% (inactive); in assay [6] (at 50.0 µM) it was 71.8% (active); in assay [2] (setting [7]) it was 10% (inactive); in assay [2] (setting [8]) it was 67% (inactive); in assay [2] (at 50.0 µM), 74% (active). Further, the growth inhibition was 6% (inactive) in assay [3] (setting [7]); 26% (inactive) in assay [3] (setting [8]); 52% (inactive) in assay [3] (at 50.0 µM); -8% (inactive) in assay [4] (setting [7]); 85% (active) in assay [4] (setting [8]); 79.5% (active) in assay [4] (at 50.0 µM). The growth inhibition is -14% (inactive) in assay [5] (setting [7]), 87% (active) in assay [5] (setting [8]) and 79.7% (active) in assay [5] (at 50.0 µM).
